Source: PubChem BioAssay AID1159580 (chemical genetic matrix, 2015)
Out of some 5,500 compounds screened, about 2,000 (36%) were called active. Another 18% or so got no clear call; they are omitted. Rule as the data show it: active = normalized growth mostly below about 0.91 (no sharp cut-off); inconclusive = no clear call, values can overlap the other calls; inactive = mostly above about 0.92. The list shows a part of the results.

Test: chemical genetic growth profiling, strain panel (AID 1159580);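 also: tested at 20 µM; growth read once vehicle control cultures reached saturation at 30 °C; 1 = growth at the plate median or of vehicle wells; lower values mean less growth of the strain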
Conditions: growth OD
[1] = S. cerevisiae deletion strains, locus YAL013W, strain DEP1, stronger effect = lower value
[2] = S. cerevisiae deletion strains, locus YBR229C, strain ROT2, stronger effect = lower value
[3] = S. cerevisiae deletion strains, locus YCL061C, strain MRC1, stronger effect = lower value
[4] = S. cerevisiae deletion strains, locus YDL101C, strain DUN1, stronger effect = lower value
[5] = S. cerevisiae deletion strains, locus YDR150W, strain NUM1, stronger effect = lower value
[6] = S. cerevisiae deletion strains, locus YEL061C, strain CIN8, stronger effect = lower value
[7] = S. cerevisiae deletion strains, locus YGR078C, strain PAC10, stronger effect = lower value
[8] = S. cerevisiae deletion strains, locus YHR030C, strain SLT2, stronger effect = lower value
[9] = S. cerevisiae deletion strains, locus YHR087W, strain rtc3, stronger effect = lower value
[10] = S. cerevisiae deletion strains, locus YJL187C, strain SWE1, stronger effect = lower value
[11] = S. cerevisiae deletion strains, locus YJR043C, strain POL32, stronger effect = lower value
[12] = S. cerevisiae deletion strains, locus YJR075W, strain HOC1, stronger effect = lower value
[13] = S. cerevisiae deletion strains, locus YLR039C, strain RIC1, stronger effect = lower value
[14] = S. cerevisiae deletion strains, locus YLR058C, strain SHM2 (second series), stronger effect = lower value
[15] = S. cerevisiae deletion strains, locus YLR085C, strain ARP6, stronger effect = lower value
[16] = S. cerevisiae deletion strains, locus YLR262C, strain YPT6, stronger effect = lower value
[17] = S. cerevisiae deletion strains, locus YML094W, strain GIM5, stronger effect = lower value
[18] = S. cerevisiae deletion strains, locus YMR219W, strain ESC1, stronger effect = lower value
[19] = S. cerevisiae deletion strains, locus YMR263W, strain SAP30, stronger effect = lower value
[20] = S. cerevisiae deletion strains, locus YNL153C, strain GIM3, stronger effect = lower value
[21] = S. cerevisiae deletion strains, locus YNL298W, strain CLA4 (second series), stronger effect = lower value
[22] = S. cerevisiae deletion strains, locus YNL322C, strain KRE1, stronger effect = lower value
[23] = S. cerevisiae deletion strains, locus YNR030W, strain Alg12, stronger effect = lower value
[24] = S. cerevisiae deletion strains, locus YPL055C, strain LGE1, stronger effect = lower value
[25] = S. cerevisiae deletion strains, locus YPL241C, strain CIN2, stronger effect = lower value
[26] = S. cerevisiae deletion strains, locus YPR135W, strain CTF4, stronger effect = lower value
[27] = S. cerevisiae deletion strains, locus YDL134C, strain PPH21, stronger effect = lower value
[28] = S. cerevisiae deletion strains, locus YKL190W, strain CNB1, stronger effect = lower value

Measured: normalized growth

O=C(NNC(=S)Nc1cccc(Cl)c1)c1cccnc1
inactive: [1] 1 | [2] 1 | [3] 0.976 | [4] 0.978 | [5] 0.969 | [6] 1.01 | [7] 0.97 | [8] 0.939 | [9] 0.992 | [10] 0.985 | [11] 0.999 | [12] 0.982 | [13] 1.03 | [14] 0.997 | [15] 0.885 | [16] 1.02 | [17] 0.965 | [18] 0.999 | [19] 0.949 | [20] 0.979 | [21] 0.98 | [22] 0.994 | [23] 0.956 | S. cerevisiae deletion strains, locus YOL006C, strain TOP1, stronger effect = lower value 0.803 | [24] 0.868 | [25] 0.972 | [26] 0.893

O=C(CSCc1c(Cl)cccc1Cl)NNC(=S)NC1CC2C=CC1C2 (centres undefined)
inactive: [1] 0.99 | [2] 0.972 | [4] 0.94 | [5] 0.956 | [7] 0.97 | [8] 0.838 | [9] 1.06 | [10] 0.979 | [11] 0.971 | [12] 0.973 | [14] 1.01 | [15] 0.788 | [18] 1.01 | [19] 0.944 | [20] 0.955 | [22] 1.02 | [24] 0.867 | [26] 0.873
active: [27] 0.857 | [28] 0.762 | [13] 0.607 | [16] 0.59 | [17] 0.827 | S. cerevisiae deletion strains, locus YNL128W, strain TEP1, stronger effect = lower value 0.792 | [21] 0.658 | [23] 0.781 | [25] 0.696 | S. cerevisiae strains, strain wild type, stronger effect = lower value 0.746

O=C(NNC(=S)NC1CC2C=CC1C2)c1cccnc1 (centres undefined)
inactive: [1] 0.985 | [2] 0.992 | [3] 0.971 | [4] 0.979 | [27] 0.992 | [5] 0.971 | [6] 0.977 | [7] 0.982 | [8] 0.908 | [9] 1.07 | [10] 0.989 | [11] 0.977 | [12] 0.986 | [28] 0.997 | [13] 0.812 | [14] 0.985 | [15] 0.938 | [17] 0.962 | [18] 0.993 | [19] 0.984 | S. cerevisiae deletion strains, locus YMR307W, strain GAS1, stronger effect = lower value 1.22 | [20] 0.993 | [21] 0.958 | [22] 0.993 | [23] 0.979 | [24] 0.979 | [25] 0.964 | [26] 0.92
active: [16] 0.809
